This is an account of results in PubChem BioAssay.

The list shows a part of the results. Calls of active or inactive are those of the source. Unless noted, no rule for the calls is given here.

Test [1] is described as follows: Brca1-Bard1 BiLC signal decrease – luminescence, single concentration, counter-screen for Mdm2/MdmX interaction inhibitor project, confirmation (AID 504668). As to conditions: Brca1/Bard1 bimolecular luciferase complementation counterscreen, at 8 µM, stronger effect = higher value.
Test [2] concerns the target Tumor necrosis factor receptor superfamily member 10B (Homo sapiens) (UniProt O14763). In words: viability loss of caspase-8 NB7 cells with TRAIL – with/without TRAIL, luminescence panel, confirmation (AID 651596; in the data active = activity above about 50%). The conditions noted are these: NB7 neuroblastoma + caspase-8, TRAIL sensitization, NB7 Caspase-8, with TRAIL, mean of runs, at 10 µM, stronger effect = higher value.
Assay in test [3]: as above
As to conditions: NB7 neuroblastoma + caspase-8, without TRAIL, NB7 Caspase-8, without TRAIL, mean of runs, at 10 µM.

A short description of test [4]: HIF-2a driven luciferase blockers, single dose – luminescence, 786-0 RCC cells, confirmation (AID 651580;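 active = mean inhibition across four replicates of at least 40 percent at the single tested concentration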). The conditions noted are these: HIF-2a luciferase reporter luminescence, overnight, at 18.8 µM, stronger effect = higher value.
Test [5] can be described thus: HIF-1a luciferase reporter signal reduction – MiaPaCa-2 cells, single concentration, counter-screen for HIF-2a inhibitor project, confirmation (AID 651589;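 active = mean inhibition of the reporter signal across four replicates at the single tested dose of 50% or more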). As to conditions: MiaPaCa-2 HIF-1a luciferase reporter, desferoxamine, overnight; at 18.8 µM; stronger effect = higher value.

Tumor necrosis factor receptor superfamily member 10B (Homo sapiens), sequence (O14763 whole entry, looked up): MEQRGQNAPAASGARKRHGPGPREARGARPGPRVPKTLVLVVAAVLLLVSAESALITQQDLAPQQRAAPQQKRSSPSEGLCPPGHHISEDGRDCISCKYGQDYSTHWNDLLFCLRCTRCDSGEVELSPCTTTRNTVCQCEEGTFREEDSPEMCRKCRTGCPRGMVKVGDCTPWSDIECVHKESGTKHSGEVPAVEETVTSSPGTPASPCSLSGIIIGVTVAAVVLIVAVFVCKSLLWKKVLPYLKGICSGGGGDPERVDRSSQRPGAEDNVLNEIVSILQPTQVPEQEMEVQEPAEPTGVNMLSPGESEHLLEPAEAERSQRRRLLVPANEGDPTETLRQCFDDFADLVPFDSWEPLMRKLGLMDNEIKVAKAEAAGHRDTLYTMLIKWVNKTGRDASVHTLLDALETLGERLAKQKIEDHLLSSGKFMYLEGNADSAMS

As to `O=C(C[C@@H]1C/C=C/CC[C@H](Cc2ccc(F)cc2)C(=O)OC[C@@H](Cc2ccccc2)NC1=O)N[C@H](CO)Cc1ccccc1`, the inhibition in test [1] was 29.8% (active). In addition, the activity was determined as 87.7% in test [2] and 95.8% in test [3].

For `COC(=O)c1c(NC(=O)c2ccc(OC(C)C)cc2)sc2c1CC(C)(C)NC2(C)C`, in test [1], the inhibition is 23.6% (active). For the same molecule, the activity in test [2] came out at 43.5%; in test [3], 31.2%.

`CN(C)c1ccnc2c[cH-]cc12.[Fe].c1ccc(-[c-]2[c-](-c3ccccc3)[c-](-c3ccccc3)[c-](-c3ccccc3)[c-]2-c2ccccc2)cc1` (stereo not given): the inhibition in test [1] was 32% (active). The activity in test [2] was 6.08%; in test [3], -38.5%.

`O=C(Nc1ccc(OCC(F)(F)C(F)F)c(C(F)(F)F)c1)c1ccc(Cl)cc1`: the inhibition in test [1] is 34% (active). The activity in test [2] turned out to be 87.3%; in test [3] it was 65.7%.

For the molecule `Cc1ccc(N(Cc2cc(=O)[nH]c3ccccc23)C(=O)CCl)cc1`, the inhibition in test [1] is 25.3% (active); in test [4], 76.7% (active); in test [5], 107% (active). For the same molecule, the activity worked out at 99.1% in test [2] and 99.3% in test [3].

`Cn1ncc2c(O/N=C(\N)c3ccc(C(F)(F)F)cc3)ncnc21`: the inhibition in test [1] was 24.2% (active). Besides, the activity in test [2] and in test [3] was 98.8% in each case.

In the case of `CCN(CC)CCCNc1ccc(-c2nnc(-c3ccc(OCC(C)C)cc3)o2)cn1`, the inhibition in test [1] was 23.9% (active). Moreover, the activity in test [2] turned out to be 82.5%; in test [3] it was 97.9%.

As for `Cn1c(=NC(=O)CCl)sc2ccccc21`, the inhibition in test [1] was 28.7% (active). In addition, the activity is 99.5% in test [2] and 98.7% in test [3].

Regarding `O=C(Nc1ccc2c(c1)OCCO2)c1cccc2nc3ccccc3nc12`, the inhibition in test [1] was 27.6% (active). For the same molecule, the activity in test [2] was found to be 59.7%; in test [3], 77.5%.

Turning to `Cn1c(=O)c(C(=O)Nc2ccccn2)c(O)c2ccccc21`, in test [1], the inhibition is 28.9% (active). Moreover, the activity was determined as 60.7% in test [2] and 58.8% in test [3].

`COC(=O)Cc1ccc(NC(=O)c2ccc(C(C)(C)C)cc2)cc1`: in test [1], the inhibition was 28.9% (active). In addition, the activity in test [2] stood at 76.2%; in test [3] it was 77.3%.
